Test results reported in PubChem BioAssay (Tox21).
Several values for one entry are separate records, joined by “and”; a condition that tells them apart may be missing. Equal values may be shown once. Inconclusive results are not listed. Where a call stands in place of a potency, no number is given. Some compounds were tested as several samples or in several runs, with calls that do not always agree. Activity calls are given as the source filed them. Unless noted, the call rests on the fitted dose curve; in most records, active means well fitted curve in the direction sought with a large enough effect in the repeat runs; inconclusive means weak or mixed curves; inactive means no such curve, though single readings can be large; an effect the other way counts as inactive or inconclusive.

Legend:
[1] = Human pregnane X receptor (PXR) small molecule agonists, qHTS cell viability counter screen (AID 1346977); further: nearly all actives have a fitted effect of over 50% in size; further: potency means the concentration at half of the fitted maximal effect
In short: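 Viability counter screen: CellTiter-Fluor signal in PXR-Luc HepG2 cells, 24hr compound exposure, 37C, 5% CO2.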

[2] = Caspase-3/7 induction in HepG2 cells by small molecules, qHTS assay (AID 1346978); further: nearly all actives have a fitted effect of over 15% in size; further: potency means the concentration at half of the fitted maximal effect
In short: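 Wild-type HepG2 cells, 2,000/well, settled 5 hr at 37 C and 5% CO2, then compound-treated for 17 hr; caspase-3/7 activity read by luminescent Caspase-Glo 3/7 after 30 min at room temperature.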

[3] = Caspase-3/7 induction in CHO-K1 cells by small molecules, qHTS cell viability counter screen (AID 1346979); further: nearly all actives have a fitted effect of over 35% in size; further: potency means the concentration at half of the fitted maximal effect
In short: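 Viability readout by fluorescence (CellTiter-Fluor) on wild-type CHO-K1 cells exposed for 16hr at 37C and 5% CO2 to compounds delivered in DMSO; reagent incubated 1hr before reading.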

[4] = Caspase-3/7 induction in CHO-K1 cells by small molecules, qHTS assay (AID 1346980); further: nearly all actives have a fitted effect of over 15% in size
In short: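 Wild-type CHO-K1 cells exposed to compounds for 17hr at 37 C, 5% CO2. Caspase-3/7 activity then measured by Caspase-Glo 3/7 luminescence after 30min at room temperature.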

[5] = Caspase-3/7 induction in HepG2 cells by small molecules, qHTS cell viability counter screen (AID 1346981); further: nearly all actives have a fitted effect of over 30% in size; further: potency means the concentration at half of the fitted maximal effect
In short: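 After a 5-hr attachment period at 37 C and 5% CO2, wild-type HepG2 cells received compounds in DMSO. Sixteen hours later CellTiter-Fluor was dispensed and the fluorescent signal quantified after a further hour.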

[6] = target: Nuclear receptor subfamily 1 group I member 2 (Homo sapiens) (UniProt O75469); assay: Human pregnane X receptor (PXR) small molecule agonists, qHTS assay (AID 1346982); further: nearly all actives have a fitted effect of over 35% in size; further: potency means the concentration at half of the fitted maximal effect
Nuclear receptor subfamily 1 group I member 2 (Homo sapiens), sequence (O75469 whole entry, looked up): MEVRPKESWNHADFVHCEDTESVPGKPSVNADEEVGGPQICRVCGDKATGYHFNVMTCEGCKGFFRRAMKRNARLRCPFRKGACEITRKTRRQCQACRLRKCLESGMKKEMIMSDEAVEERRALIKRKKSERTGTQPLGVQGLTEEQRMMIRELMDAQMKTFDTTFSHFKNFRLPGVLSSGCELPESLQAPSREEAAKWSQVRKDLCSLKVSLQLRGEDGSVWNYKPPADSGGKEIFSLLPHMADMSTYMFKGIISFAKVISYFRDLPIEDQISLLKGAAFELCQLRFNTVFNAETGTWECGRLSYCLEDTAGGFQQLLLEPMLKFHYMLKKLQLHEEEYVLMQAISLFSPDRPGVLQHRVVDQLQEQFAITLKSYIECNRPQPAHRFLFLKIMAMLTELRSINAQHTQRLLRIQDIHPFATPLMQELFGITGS
In short: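 Tox21 qHTS; PXR-Luc HepG2; compounds pinned from DMSO; 24 hr, 37 C; ONE-Glo luciferase detection, 30 min room temperature.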

[7] = target: Nuclear receptor subfamily 1 group I member 2 (Rattus norvegicus) (UniProt Q9R1A7); assay: Rat pregnane X receptor (rPXR) activation by small molecules, qHTS assay (AID 1346983); details: rPXR luciferase reporter cells, One-Glo luminescence, 24 h; stronger effect = higher value; further: nearly all actives have a fitted effect of over 20% in size
Nuclear receptor subfamily 1 group I member 2 (Rattus norvegicus), sequence (Q9R1A7 whole entry, looked up): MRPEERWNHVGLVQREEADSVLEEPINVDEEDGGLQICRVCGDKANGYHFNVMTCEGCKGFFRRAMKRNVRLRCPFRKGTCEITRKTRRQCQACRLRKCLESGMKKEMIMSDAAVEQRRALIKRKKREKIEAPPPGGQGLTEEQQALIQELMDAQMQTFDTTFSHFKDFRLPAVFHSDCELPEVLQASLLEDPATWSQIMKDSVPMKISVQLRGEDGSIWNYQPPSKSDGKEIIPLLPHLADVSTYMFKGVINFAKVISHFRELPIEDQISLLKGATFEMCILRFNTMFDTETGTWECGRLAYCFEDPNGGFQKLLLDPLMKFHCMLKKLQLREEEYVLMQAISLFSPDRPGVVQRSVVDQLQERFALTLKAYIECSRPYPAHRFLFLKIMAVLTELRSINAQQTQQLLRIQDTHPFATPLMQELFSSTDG
In short: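 Cell-based rPXR activation assay: rPXR cells, 2,000 per well, rested 5hr at 37 C, then exposed to compounds in DMSO for 24 hr at 37 C. Luciferase activity read by One-Glo luminescence after 30 min at room temperature.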

[8] = target: Nuclear receptor subfamily 1 group I member 2 (Homo sapiens) (UniProt O75469); assay: CYP3A4 induction through human pregnane X receptor (PXR) by small molecules, qHTS assay (AID 1346984); further: nearly all actives have a fitted effect of over 40% in size; further: potency means the concentration at half of the fitted maximal effect
In short: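 Cells (DPX-2; HepG2 with PXR element plus CYP3A4-promoter luciferase) settled 5hr, then were treated 24hr at 37C. A 3hr, 3uM-final Luciferin-IPA step preceded luminescence measurement with One-Glo.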

[9] = target: Nuclear receptor subfamily 1 group I member 2 (Homo sapiens) (UniProt O75469); assay: Human pregnane X receptor (PXR) activation by small molecules, qHTS assay (AID 1346985); further: nearly all actives have a fitted effect of over 40% in size
In short: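 DPX-2 cells (HepG2 co-transfected with a PXR response element and a CYP3A4-promoter luciferase construct) were seeded at 2,000 per well, rested 5 hr at 37C, then exposed to DMSO-dissolved compounds for 24 hr. Activation was read as luciferase luminescence.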

[10] = target: Acetylcholinesterase (Homo sapiens) (UniProt P22303); assay: Acetylcholinesterase (AChE) small molecule antagonists: colormetric cell-based qHTS assay (AID 1347395; calls by dose curve; further: nearly all actives have a fitted effect of over 30% in size)
Acetylcholinesterase (Homo sapiens), sequence (P22303 whole entry, looked up): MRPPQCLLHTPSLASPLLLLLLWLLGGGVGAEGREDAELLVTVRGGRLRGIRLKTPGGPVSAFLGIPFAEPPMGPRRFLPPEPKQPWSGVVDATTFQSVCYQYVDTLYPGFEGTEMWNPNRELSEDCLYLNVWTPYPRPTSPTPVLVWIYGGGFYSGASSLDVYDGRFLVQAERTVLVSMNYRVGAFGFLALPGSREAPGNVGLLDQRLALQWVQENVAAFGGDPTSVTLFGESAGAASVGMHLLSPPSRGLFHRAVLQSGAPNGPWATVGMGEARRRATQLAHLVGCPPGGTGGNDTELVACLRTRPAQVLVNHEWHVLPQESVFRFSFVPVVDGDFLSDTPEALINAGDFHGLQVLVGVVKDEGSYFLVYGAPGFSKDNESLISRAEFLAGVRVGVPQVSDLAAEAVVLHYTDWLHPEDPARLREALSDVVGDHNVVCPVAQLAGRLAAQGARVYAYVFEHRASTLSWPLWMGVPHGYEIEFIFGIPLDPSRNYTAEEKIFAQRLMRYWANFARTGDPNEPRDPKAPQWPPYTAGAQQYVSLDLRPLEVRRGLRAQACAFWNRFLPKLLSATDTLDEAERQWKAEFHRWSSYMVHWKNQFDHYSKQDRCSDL
In short: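 Homogeneous whole-cell format. SH-SY5Y cells seeded overnight, dosed with compound (30 min, 37 C, 5% CO2), then given DTNB/acetylthiocholine cocktail for 90 min at 37 C; colorimetric signal.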

[11] = target: Acetylcholinesterase (Homo sapiens) (UniProt P22303); assay: Acetylcholinesterase (AChE) small molecule antagonists: enzyme-based qHTS assay (AID 1347397; calls by dose curve; further: nearly all actives have a fitted effect of over 55% in size; further: potency means the concentration at half of the fitted maximal effect); details: Potency: AChE enzyme activity inhibition
In short: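 In this quantitative HTS, compounds from the Tox21 10K collection were preincubated 30 min at ambient temperature with recombinant human AChE dispensed at 50 mU/mL. Hydrolysis of acetylthiocholine was then followed for 10 min by DTNB colour development.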

[12] = target: Acetylcholinesterase (Homo sapiens) (UniProt P22303); assay: Acetylcholinesterase (AChE) small molecule antagonists: enzyme-based qHTS assay with human liver microsomes (AID 1347399; calls by dose curve; further: nearly all actives have a fitted effect of over 60% in size; further: potency means the concentration at half of the fitted maximal effect); details: Potency: qHTS inhibition
In short: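 Recombinant human AChE (50 mU/mL in the enzyme mix) and human liver microsomes (0.25 mg/mL final) were preincubated with compound and NADPH (0.25 mg/mL final) for 30 min at 37 C. Acetylthiocholine/DTNB was then added; thiocholine was read colorimetrically after 10 min at room temperature.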

[13] = target: Cytochrome P450 2D6 (Homo sapiens) (UniProt P10635); assay: Cytochrome P450 Family 2 Subfamily D Member 6 (CYP2D6) small molecule antagonists: luciferase reporter qHTS assay (AID 1671196); further: nearly all actives have a fitted effect of over 50% in size; further: potency means the concentration at half of the fitted maximal effect; on activity change, negative = inhibition: series mostly up to about 120 µM
Cytochrome P450 2D6 (Homo sapiens), sequence (P10635 whole entry, looked up): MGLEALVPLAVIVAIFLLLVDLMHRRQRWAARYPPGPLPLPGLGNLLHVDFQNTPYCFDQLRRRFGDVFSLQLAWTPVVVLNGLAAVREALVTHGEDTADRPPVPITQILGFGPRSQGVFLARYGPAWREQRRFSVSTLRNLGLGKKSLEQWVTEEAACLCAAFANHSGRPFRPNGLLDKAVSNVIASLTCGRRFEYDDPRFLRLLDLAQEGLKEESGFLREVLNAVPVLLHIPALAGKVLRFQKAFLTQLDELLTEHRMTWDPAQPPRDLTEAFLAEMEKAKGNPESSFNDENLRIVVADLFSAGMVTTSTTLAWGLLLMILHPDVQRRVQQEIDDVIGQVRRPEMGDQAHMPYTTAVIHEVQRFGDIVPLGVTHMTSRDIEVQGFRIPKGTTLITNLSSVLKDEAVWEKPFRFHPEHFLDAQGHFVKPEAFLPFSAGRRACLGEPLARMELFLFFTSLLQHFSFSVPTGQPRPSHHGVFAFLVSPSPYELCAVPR
In short: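 Room-temperature luminescent CYP2D6 activity assay: compound preincubated 10 min with enzyme–substrate mix, NADPH-initiated reaction 1 h, detection reagent 20 min before reading.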

[14] = target: Cytochrome P450 2C19 (Homo sapiens) (UniProt P33261); assay: Cytochrome P450 Family 2 Subfamily C Member 19 (CYP2C19) small molecule antagonists: luciferase reporter qHTS assay (AID 1671197); further: nearly all actives have a fitted effect of over 65% in size; further: potency means the concentration at half of the fitted maximal effect; on activity change, negative = inhibition: series mostly up to about 120 µM
Cytochrome P450 2C19 (Homo sapiens), sequence (P33261 whole entry, looked up): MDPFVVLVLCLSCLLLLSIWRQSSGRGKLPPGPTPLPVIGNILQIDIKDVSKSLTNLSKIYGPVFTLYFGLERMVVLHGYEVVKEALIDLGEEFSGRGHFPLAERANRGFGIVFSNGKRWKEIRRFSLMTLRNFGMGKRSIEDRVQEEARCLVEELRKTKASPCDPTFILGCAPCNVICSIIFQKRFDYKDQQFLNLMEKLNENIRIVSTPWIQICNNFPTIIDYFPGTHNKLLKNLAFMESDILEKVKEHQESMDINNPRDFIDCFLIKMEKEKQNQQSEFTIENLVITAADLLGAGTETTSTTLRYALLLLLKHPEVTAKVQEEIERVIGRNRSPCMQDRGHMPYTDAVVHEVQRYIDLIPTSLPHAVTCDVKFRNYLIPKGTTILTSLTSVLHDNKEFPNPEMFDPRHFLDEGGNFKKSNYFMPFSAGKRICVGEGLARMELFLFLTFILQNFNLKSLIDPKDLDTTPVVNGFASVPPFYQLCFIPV
In short: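 Inhibition of CYP2C19 was scored from loss of luminescence in a P450-Glo proluciferin substrate assay, NADPH-started and run 1 h at 37C, with ketoconazole as positive control.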

[15] = target: Cytochrome P450 2C9 (Homo sapiens) (UniProt P11712); assay: Cytochrome P450 Family 2 Subfamily C Member 9 (CYP2C9) small molecule antagonists: luciferase reporter qHTS assay (AID 1671198); further: nearly all actives have a fitted effect of over 50% in size; further: potency means the concentration at half of the fitted maximal effect; on activity change, negative = inhibition: series mostly up to about 120 µM
Cytochrome P450 2C9 (Homo sapiens), sequence (P11712 whole entry, looked up): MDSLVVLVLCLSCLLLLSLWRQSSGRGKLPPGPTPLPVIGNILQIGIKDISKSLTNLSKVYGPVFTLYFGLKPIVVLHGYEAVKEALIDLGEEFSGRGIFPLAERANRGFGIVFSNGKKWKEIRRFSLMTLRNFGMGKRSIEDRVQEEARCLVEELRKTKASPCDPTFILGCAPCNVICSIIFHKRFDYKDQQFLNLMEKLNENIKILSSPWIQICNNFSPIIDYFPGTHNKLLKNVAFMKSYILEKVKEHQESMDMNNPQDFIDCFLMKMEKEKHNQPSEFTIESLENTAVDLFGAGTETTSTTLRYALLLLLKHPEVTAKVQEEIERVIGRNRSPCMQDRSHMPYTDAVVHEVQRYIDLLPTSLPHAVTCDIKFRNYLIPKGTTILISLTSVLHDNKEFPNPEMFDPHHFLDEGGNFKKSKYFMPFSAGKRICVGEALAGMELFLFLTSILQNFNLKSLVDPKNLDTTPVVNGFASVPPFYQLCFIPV
In short: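 P450-Glo proluciferin substrate with CYP2C9 enzyme; 10 min RT preincubation, then NADPH regeneration 1 h at 37C; luciferin detection reagent 20 min RT, luminescence in relative luminescence units.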

[16] = target: Cytochrome P450 1A2 (Homo sapiens) (UniProt P05177); assay: Cytochrome P450 Family 1 Subfamily A Member 2 (CYP1A2) small molecule antagonists: luciferase reporter qHTS assay (AID 1671199); further: nearly all actives have a fitted effect of over 50% in size; further: potency means the concentration at half of the fitted maximal effect; on activity change, negative = inhibition: series mostly up to about 120 µM
In short: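 Room-temperature CYP1A2 reaction with proluciferin substrate: compounds added from DMSO, 10 min preincubation, NADPH regeneration for 1 h. Luciferin detection reagent then added; luminescence recorded as RLU.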

[17] = target: Voltage-gated inwardly rectifying potassium channel KCNH2 (Homo sapiens) (UniProt Q12809); assay: Human Ether-a-go-go-Related Gene (hERG) channel small molecule antagonists: fluorescence cell-based qHTS assay (AID 1671200); further: nearly all actives have a fitted effect of over 50% in size; further: potency means the concentration at half of the fitted maximal effect;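 on activity change, negative = inhibition: hERG-expressing U2OS cells given a thallium stimulus after FluxOR II dye loading; series mostly up to about 77 µM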
Voltage-gated inwardly rectifying potassium channel KCNH2 (Homo sapiens), sequence (Q12809 whole entry, looked up): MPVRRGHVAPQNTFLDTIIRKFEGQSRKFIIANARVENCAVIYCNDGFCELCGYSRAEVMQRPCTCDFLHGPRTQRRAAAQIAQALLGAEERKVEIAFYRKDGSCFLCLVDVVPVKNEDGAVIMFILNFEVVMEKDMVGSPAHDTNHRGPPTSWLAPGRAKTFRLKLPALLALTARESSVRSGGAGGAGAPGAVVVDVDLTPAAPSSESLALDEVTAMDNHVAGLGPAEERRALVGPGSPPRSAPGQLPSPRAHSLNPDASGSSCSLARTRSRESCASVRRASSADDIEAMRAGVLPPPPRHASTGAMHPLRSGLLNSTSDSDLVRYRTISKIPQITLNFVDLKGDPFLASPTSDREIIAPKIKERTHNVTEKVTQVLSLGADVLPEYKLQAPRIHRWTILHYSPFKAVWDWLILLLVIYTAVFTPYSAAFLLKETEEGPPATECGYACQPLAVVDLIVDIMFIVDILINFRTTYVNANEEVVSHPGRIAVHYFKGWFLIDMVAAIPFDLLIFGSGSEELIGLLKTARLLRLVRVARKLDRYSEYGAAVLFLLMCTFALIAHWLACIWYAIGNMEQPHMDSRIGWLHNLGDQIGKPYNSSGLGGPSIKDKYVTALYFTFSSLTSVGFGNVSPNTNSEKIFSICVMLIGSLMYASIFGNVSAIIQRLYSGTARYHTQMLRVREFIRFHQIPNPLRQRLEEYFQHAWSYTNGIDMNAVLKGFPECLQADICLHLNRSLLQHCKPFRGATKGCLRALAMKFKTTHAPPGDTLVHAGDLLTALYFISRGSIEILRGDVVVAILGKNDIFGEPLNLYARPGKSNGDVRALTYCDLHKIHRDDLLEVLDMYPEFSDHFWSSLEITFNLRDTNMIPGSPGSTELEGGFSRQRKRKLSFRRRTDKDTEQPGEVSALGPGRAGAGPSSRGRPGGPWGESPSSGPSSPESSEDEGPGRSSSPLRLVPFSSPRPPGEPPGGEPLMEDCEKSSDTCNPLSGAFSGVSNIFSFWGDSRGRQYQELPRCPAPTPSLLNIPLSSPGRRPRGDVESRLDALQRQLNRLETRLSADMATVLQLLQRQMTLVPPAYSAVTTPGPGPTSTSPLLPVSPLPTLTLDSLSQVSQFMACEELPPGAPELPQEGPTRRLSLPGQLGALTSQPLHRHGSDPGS
In short: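 Thallium served as the potassium surrogate; its influx into dye-loaded U2OS cells carrying the channel was measured by fluorescence over 2 min.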

[18] = target: Cytochrome P450 3A4 (Homo sapiens) (UniProt P08684); assay: Cytochrome P450 Family 3 Subfamily A Member 4 (CYP3A4) small molecule antagonists: luciferase reporter qHTS assay (AID 1671201); further: nearly all actives have a fitted effect of over 50% in size; further: potency means the concentration at half of the fitted maximal effect; on activity change, negative = inhibition: series mostly up to about 120 µM
Cytochrome P450 3A4 (Homo sapiens), sequence (P08684 whole entry, looked up): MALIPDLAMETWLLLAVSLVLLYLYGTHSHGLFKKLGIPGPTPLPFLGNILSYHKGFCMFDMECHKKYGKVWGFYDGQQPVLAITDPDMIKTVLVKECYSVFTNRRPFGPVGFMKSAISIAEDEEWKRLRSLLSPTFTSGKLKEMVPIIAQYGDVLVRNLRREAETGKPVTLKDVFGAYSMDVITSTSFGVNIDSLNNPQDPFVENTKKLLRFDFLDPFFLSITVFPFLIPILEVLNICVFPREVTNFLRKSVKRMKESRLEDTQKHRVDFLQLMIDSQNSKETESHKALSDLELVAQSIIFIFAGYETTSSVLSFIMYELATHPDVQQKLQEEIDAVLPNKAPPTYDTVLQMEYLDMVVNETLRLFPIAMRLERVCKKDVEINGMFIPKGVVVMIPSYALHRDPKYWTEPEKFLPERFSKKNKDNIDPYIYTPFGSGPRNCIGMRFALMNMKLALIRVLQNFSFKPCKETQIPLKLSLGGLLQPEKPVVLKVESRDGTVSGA
In short: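 Relative luminescence units after 20 min with luciferin detection reagent served as read-out. Beforehand, CYP3A4 turned over a proluciferin substrate for 1 h at room temperature with NADPH regeneration, following 10 min compound preincubation.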

[19] = target: Acetylcholinesterase (Homo sapiens) (UniProt P22303); assay: Acetylcholinesterase (AChE) small molecule antagonists: fluorescence cell-based qHTS assay (AID 1347398; calls by dose curve; further: nearly all actives have a fitted effect of over 50% in size; further: potency means the concentration at half of the fitted maximal effect); details: Potency: AChE activity
In short: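 Cells (SH-SY5Y) attached overnight, were dosed with compound or DMSO vehicle for 30 min at 37 C, and then incubated 40 min at room temperature with acetylthiocholine and Thiolite Green; green fluorescence indexed AChE activity.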

Compound: Cc1ccc(N=CN(C)C=Nc2ccc(C)cc2C)c(C)c1
- Potency [1]: inactive
- Potency [2]: inactive
- Potency [3]: inactive
- Potency [4]: inactive
- Potency [5]: inactive
- Potency [6]: 15.4 µM (active) and inactive
- max activation [7]: 0.462% (inactive)
- Potency [8]: inactive
- outcome [9]: inactive
- Potency [10]: inactive
- Potency [11]: inactive
- Potency [12]: inactive
- Potency [13]: 31.9 µM (active) and 35.6 µM (active) and 27.5 µM (active)
- Potency [14]: 79.6 µM (active) and inactive
- Potency [15]: inactive
- Potency [16]: 31.9 µM (active) and 35.6 µM (active) and 30.9 µM (active)
- Potency [17]: inactive
- Potency [18]: inactive

Compound: C[N+](C)(C)CC(=O)[O-]
- Potency [1]: inactive
- Potency [2]: inactive
- Potency [3]: inactive
- Potency [4]: inactive
- Potency [5]: inactive
- Potency [6]: inactive
- Potency [10]: inactive
- Potency [11]: inactive
- Potency [19]: inactive
- Potency [12]: inactive
- Potency [13]: inactive
- Potency [14]: inactive
- Potency [15]: inactive
- Potency [16]: inactive
- Potency [17]: inactive
- Potency [18]: inactive

Compound: CC(C)=CC1C(C(=O)OCc2cccc(Oc3ccccc3)c2)C1(C)C (centres undefined)
- Potency [1]: inactive
- Potency [2]: inactive
- Potency [3]: inactive
- Potency [4]: inactive
- Potency [5]: inactive
- Potency [6]: 24.3 µM (active) and 13.3 µM (active)
- max activation [7]: 1.4% (inactive)
- Potency [8]: inactive
- Potency [10]: inactive
- Potency [11]: inactive
- Potency [19]: inactive
- Potency [12]: inactive
- Potency [13]: 39.9 µM (active) and inactive
- Potency [14]: 7.96 µM (active)
- Potency [15]: 3.17 µM (active) and 3.09 µM (active)
- Potency [17]: inactive
- Potency [18]: inactive

Compound: c1ccc2c(c1)Nc1ccccc1S2
- Potency [1]: inactive
- Potency [2]: inactive
- Potency [3]: 68.6 µM (active) and inactive
- Potency [4]: inactive
- Potency [5]: inactive
- Potency [6]: 27.3 µM (active)
- max activation [7]: -0.408% (inactive)
- Potency [8]: 0.708 µM (active)
- outcome [9]: inactive
- Potency [10]: inactive
- Potency [11]: inactive
- Potency [12]: inactive
- Potency [13]: inactive
- Potency [14]: 2.24 µM (active) and 8.71 µM (active)
- Potency [15]: inactive
- Potency [16]: 731 nM (active) and 645 nM (active)
- Potency [17]: inactive

Compound: CC(C)=CC1C(C(=O)OCN2C(=O)C3=C(CCCC3)C2=O)C1(C)C (centres undefined)
- Potency [1]: inactive
- Potency [2]: inactive
- Potency [3]: inactive
- Potency [4]: inactive
- Potency [5]: inactive
- Potency [6]: 61.1 µM (active) and 29.8 µM (active)
- max activation [7]: -0.665% (inactive)
- Potency [8]: 12.6 µM (active)
- Potency [10]: inactive
- Potency [11]: inactive
- Potency [19]: inactive
- Potency [12]: inactive
- Potency [13]: 22.4 µM (active) and 15.5 µM (active)
- Potency [14]: 8.94 µM (active) and 3.89 µM (active)
- Potency [15]: 35.6 µM (active) and 27.5 µM (active)
- Potency [16]: inactive
- Potency [17]: 38.9 µM (active)

Compound: CCCCCCCCCCCCCl
- Potency [1]: inactive
- Potency [2]: inactive
- Potency [3]: inactive
- Potency [4]: inactive
- Potency [5]: inactive
- Potency [6]: inactive
- Potency [10]: inactive
- Potency [11]: inactive
- Potency [19]: inactive
- Potency [12]: inactive
- Potency [13]: inactive
- Potency [14]: inactive
- Potency [15]: inactive
- Potency [16]: inactive
- Potency [17]: inactive
- Potency [18]: 31.3 µM (active) and inactive

Compound: ClC(Cl)(Cl)Br
- Potency [1]: inactive
- Potency [2]: inactive
- Potency [3]: inactive
- Potency [4]: inactive
- Potency [5]: inactive
- Potency [6]: inactive
- Potency [10]: inactive
- Potency [11]: inactive
- Potency [19]: inactive
- Potency [12]: inactive
- Potency [13]: inactive
- Potency [14]: 39.4 µM (active)
- activity change, negative = inhibition [14]: 17.8% [at 23.6 µM] (inactive)
- activity change, negative = inhibition [15]: -6.85% [at 23.6 µM] (inactive)
- Potency [16]: inactive
- Potency [17]: inactive
- Potency [18]: inactive

Compound: C[C@]12CCC(=O)C=C1CC[C@@H]1[C@@H]2CC[C@@]2(C)[C@H]1CC[C@]2(C)O
- Potency [1]: inactive
- Potency [2]: inactive
- Potency [3]: 50.4 µM (active)
- Potency [4]: inactive
- Potency [5]: inactive
- Potency [6]: 43.6 µM (active) and inactive
- Potency [10]: inactive
- Potency [11]: inactive
- Potency [19]: inactive
- Potency [12]: inactive
- Potency [13]: 45.2 µM (active) and inactive
- Potency [14]: 35.9 µM (active) and inactive
- Potency [15]: 35.9 µM (active)
- Potency [16]: inactive
- Potency [17]: inactive
- Potency [18]: inactive

Compound: CCCCOCC1CO1 (centres undefined)
- Potency [1]: inactive
- Potency [2]: inactive
- Potency [3]: inactive
- Potency [4]: inactive
- Potency [5]: inactive
- Potency [6]: inactive
- Potency [10]: inactive
- Potency [11]: 10.1 µM (active) and inactive
- Potency [19]: 899 nM (active) and inactive
- Potency [12]: 63.7 µM (active) and inactive
- Potency [13]: inactive
- Potency [14]: inactive
- Potency [15]: inactive
- Potency [16]: inactive
- Potency [17]: inactive
- Potency [18]: inactive

Compound: Oc1ccc(Cl)cc1Cc1ccccc1
- Potency [1]: 70.8 µM (active) and inactive
- Potency [2]: 53.6 µM (active)
- Potency [3]: 55.1 µM (active)
- Potency [4]: inactive
- Potency [5]: 61.9 µM (active) and inactive
- Potency [6]: 61.1 µM (active) and 19.6 µM (active) and inactive
- max activation [7]: -2.22% (inactive)
- Potency [8]: inactive
- outcome [9]: inactive
- Potency [10]: inactive
- Potency [11]: inactive
- Potency [19]: inactive
- Potency [12]: inactive
- Potency [13]: 67.8 µM (active) and inactive
- Potency [14]: 3.56 µM (active) and 1.61 µM (active) and 2.19 µM (active)
- Potency [15]: 25.2 µM (active) and 12.1 µM (active) and 9.77 µM (active)
- Potency [16]: 44.8 µM (active) and 33 µM (active) and 30.9 µM (active)
- Potency [17]: inactive
- Potency [18]: inactive
